# “And” between values parts separate entries of the source, which are not always exact repeats. Equal values may be shown once. Hit rate of the full screen: of about 5,500 compounds, about 2,000 (36%) were called active. Not shown: some 18% with an inconclusive outcome. This is one part of the list. Values without a mark were called inactive. No stated cut-off is given here; in the data, active means normalized growth mostly below about 0.91 (no sharp cut-off); inconclusive means no clear call, values can overlap the other calls; inactive means mostly above about 0.92.
# Experiment: chemical genetic growth profiling, strain panel (AID 1159580);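 further: tested at 20 µM; growth read once vehicle control cultures reached saturation at 30 °C; 1 = growth at the plate median or of vehicle wells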
# Conditions: growth OD
structure (smiles),measurement,setting,value
CNCCC=C1c2ccccc2CCc2ccccc21,normalized growth,"S. cerevisiae deletion strains, locus YJR075W, strain HOC1, stronger effect = lower value",1.02 and 0.976
same,normalized growth,"S. cerevisiae deletion strains, locus YKL009W, strain mrt4, stronger effect = lower value",1.01
same,normalized growth,"S. cerevisiae deletion strains, locus YKL068W, stronger effect = lower value",1
same,normalized growth,"S. cerevisiae deletion strains, locus YKL085W, strain MDH1 (second series), stronger effect = lower value",1
same,normalized growth,"S. cerevisiae deletion strains, locus YKL085W, strain MDH1, stronger effect = lower value",1
same,normalized growth,"S. cerevisiae deletion strains, locus YKL160W, strain elf1, stronger effect = lower value",0.943
same,normalized growth,"S. cerevisiae deletion strains, locus YKL190W, strain CNB1, stronger effect = lower value",1.01
same,normalized growth,"S. cerevisiae deletion strains, locus YKR001C, strain vps1, stronger effect = lower value",1.06
same,normalized growth,"S. cerevisiae deletion strains, locus YKR026C, strain gcn3, stronger effect = lower value",0.975
same,normalized growth,"S. cerevisiae deletion strains, locus YKR091W, strain srl3, stronger effect = lower value",0.973
same,normalized growth,"S. cerevisiae deletion strains, locus YLL001W, strain dnm1, stronger effect = lower value",0.988
same,normalized growth,"S. cerevisiae deletion strains, locus YLL026W, stronger effect = lower value",0.978
same,normalized growth,"S. cerevisiae deletion strains, locus YLL041C, strain sdh2, stronger effect = lower value",0.985
same,normalized growth,"S. cerevisiae deletion strains, locus YLR027C, strain aat2, stronger effect = lower value",0.967
same,normalized growth,"S. cerevisiae deletion strains, locus YLR039C, strain RIC1, stronger effect = lower value",1.1
same,normalized growth,"S. cerevisiae deletion strains, locus YLR058C, strain SHM2, stronger effect = lower value",1.02
same,normalized growth,"S. cerevisiae deletion strains, locus YLR102C, strain apc9, stronger effect = lower value",1.01
same,normalized growth,"S. cerevisiae deletion strains, locus YLR113W, strain HOG1, stronger effect = lower value",1
same,normalized growth,"S. cerevisiae deletion strains, locus YLR221C, strain rsa3, stronger effect = lower value",0.991
same,normalized growth,"S. cerevisiae deletion strains, locus YLR258W, strain gsy2, stronger effect = lower value",0.957
same,normalized growth,"S. cerevisiae deletion strains, locus YLR262C, strain YPT6 (second series), stronger effect = lower value",1.01
same,normalized growth,"S. cerevisiae deletion strains, locus YLR262C, strain YPT6, stronger effect = lower value",1.13
same,normalized growth,"S. cerevisiae deletion strains, locus YLR268W, strain sec22, stronger effect = lower value",1.08
same,normalized growth,"S. cerevisiae deletion strains, locus YLR320W, strain mms22, stronger effect = lower value",0.967
same,normalized growth,"S. cerevisiae deletion strains, locus YLR330W, strain CHS5, stronger effect = lower value",1.01
same,normalized growth,"S. cerevisiae deletion strains, locus YLR342W, strain FKS1 (second series), stronger effect = lower value",0.977
same,normalized growth,"S. cerevisiae deletion strains, locus YLR342W, strain FKS1, stronger effect = lower value",0.91
same,normalized growth,"S. cerevisiae deletion strains, locus YLR357W, strain rsc2, stronger effect = lower value",0.956
same,normalized growth,"S. cerevisiae deletion strains, locus YLR370C, strain arc18, stronger effect = lower value",0.975
same,normalized growth,"S. cerevisiae deletion strains, locus YLR371W, strain rom2, stronger effect = lower value",1.02
same,normalized growth,"S. cerevisiae deletion strains, locus YLR384C, strain iki3, stronger effect = lower value",0.979
same,normalized growth,"S. cerevisiae deletion strains, locus YLR418C, strain cdc73, stronger effect = lower value",1.01
same,normalized growth,"S. cerevisiae deletion strains, locus YML016C, strain PPZ1, stronger effect = lower value",1.01
same,normalized growth,"S. cerevisiae deletion strains, locus YML032C, strain rad52, stronger effect = lower value",1.06
same,normalized growth,"S. cerevisiae deletion strains, locus YML120C, strain ndi1, stronger effect = lower value",0.986
same,normalized growth,"S. cerevisiae deletion strains, locus YML124C, strain tub3, stronger effect = lower value",1.01
same,normalized growth,"S. cerevisiae deletion strains, locus YMR058W, strain fet3, stronger effect = lower value",0.964
same,normalized growth,"S. cerevisiae deletion strains, locus YMR078C, strain ctf18, stronger effect = lower value",1.02
same,normalized growth,"S. cerevisiae deletion strains, locus YMR125W, strain sto1, stronger effect = lower value",0.933
same,normalized growth,"S. cerevisiae deletion strains, locus YMR129W, stronger effect = lower value",0.976
same,normalized growth,"S. cerevisiae deletion strains, locus YMR205C, strain PFK2, stronger effect = lower value",0.98
same,normalized growth,"S. cerevisiae deletion strains, locus YMR223W, strain ubp8, stronger effect = lower value",0.989
same,normalized growth,"S. cerevisiae deletion strains, locus YMR231W, strain pep5, stronger effect = lower value",0.974
same,normalized growth,"S. cerevisiae deletion strains, locus YMR263W, strain SAP30, stronger effect = lower value",1.01
same,normalized growth,"S. cerevisiae deletion strains, locus YMR307W, strain GAS1, stronger effect = lower value",1.02
same,normalized growth,"S. cerevisiae deletion strains, locus YNL067W, strain RPL9B, stronger effect = lower value",1.02
same,normalized growth,"S. cerevisiae deletion strains, locus YNL071W, strain lat1, stronger effect = lower value",0.987
same,normalized growth,"S. cerevisiae deletion strains, locus YNL128W, strain TEP1, stronger effect = lower value",1.01 and 1.07
same,normalized growth,"S. cerevisiae deletion strains, locus YNL153C, strain GIM3, stronger effect = lower value",1.02 and 0.984
same,normalized growth,"S. cerevisiae deletion strains, locus YNL175C, strain NOP13, stronger effect = lower value",1
same,normalized growth,"S. cerevisiae deletion strains, locus YNL183C, strain NPR1, stronger effect = lower value",0.938
same,normalized growth,"S. cerevisiae deletion strains, locus YNL197C, strain WHI3, stronger effect = lower value",1.01
same,normalized growth,"S. cerevisiae deletion strains, locus YNL209W, strain ssb2, stronger effect = lower value",0.984
same,normalized growth,"S. cerevisiae deletion strains, locus YNL224C, strain SQS1, stronger effect = lower value",1.02
same,normalized growth,"S. cerevisiae deletion strains, locus YNL233W, strain BNI4, stronger effect = lower value",1.01
same,normalized growth,"S. cerevisiae deletion strains, locus YNL248C, strain rpa49, stronger effect = lower value",0.952
same,normalized growth,"S. cerevisiae deletion strains, locus YNL250W, strain rad50, stronger effect = lower value",1.01
same,normalized growth,"S. cerevisiae deletion strains, locus YNL271C, strain bni1, stronger effect = lower value",1.01
same,normalized growth,"S. cerevisiae deletion strains, locus YNL298W, strain CLA4, stronger effect = lower value",1.02
same,normalized growth,"S. cerevisiae deletion strains, locus YNL307C, strain MCK1, stronger effect = lower value",1.01
same,normalized growth,"S. cerevisiae deletion strains, locus YNL322C, strain KRE1 (second series), stronger effect = lower value",0.98
same,normalized growth,"S. cerevisiae deletion strains, locus YNL322C, strain KRE1, stronger effect = lower value",1.01 and 0.982
same,normalized growth,"S. cerevisiae deletion strains, locus YNR049C, strain mso1, stronger effect = lower value",0.98
same,normalized growth,"S. cerevisiae deletion strains, locus YNR052C, strain pop2, stronger effect = lower value",1.02
same,normalized growth,"S. cerevisiae deletion strains, locus YOL006C, strain TOP1, stronger effect = lower value",0.969
same,normalized growth,"S. cerevisiae deletion strains, locus YOL012C, strain htz1",0.912
same,normalized growth,"S. cerevisiae deletion strains, locus YOL147C, strain pex11, stronger effect = lower value",1.02
same,normalized growth,"S. cerevisiae deletion strains, locus YOR001W, strain rrp6, stronger effect = lower value",0.988
same,normalized growth,"S. cerevisiae deletion strains, locus YOR061W, strain CKA2, stronger effect = lower value",1.01
same,normalized growth,"S. cerevisiae deletion strains, locus YOR069W, strain VPS5, stronger effect = lower value",1.01
same,normalized growth,"S. cerevisiae deletion strains, locus YOR070C, strain gyp1, stronger effect = lower value",0.978
same,normalized growth,"S. cerevisiae deletion strains, locus YOR080W, strain dia2, stronger effect = lower value",0.967
same,normalized growth,"S. cerevisiae deletion strains, locus YOR083W, strain WHI5 (second series), stronger effect = lower value",1.01
same,normalized growth,"S. cerevisiae deletion strains, locus YOR083W, strain WHI5, stronger effect = lower value",0.898
same,normalized growth,"S. cerevisiae deletion strains, locus YOR106W, strain vam3, stronger effect = lower value",0.949
same,normalized growth,"S. cerevisiae deletion strains, locus YOR136W, strain idh2, stronger effect = lower value",1.01
same,normalized growth,"S. cerevisiae deletion strains, locus YOR144C, strain elg1, stronger effect = lower value",1.03
same,normalized growth,"S. cerevisiae deletion strains, locus YOR184W, strain ser1, stronger effect = lower value",1.04
same,normalized growth,"S. cerevisiae deletion strains, locus YOR231W, strain MKK1, stronger effect = lower value",1.01
same,normalized growth,"S. cerevisiae deletion strains, locus YOR265W, strain rbl2, stronger effect = lower value",0.989
same,normalized growth,"S. cerevisiae deletion strains, locus YOR270C, strain vph1, stronger effect = lower value",0.731 (active)
same,normalized growth,"S. cerevisiae deletion strains, locus YOR290C, strain snf2, stronger effect = lower value",0.928
same,normalized growth,"S. cerevisiae deletion strains, locus YOR316C, strain cot1, stronger effect = lower value",1.02
same,normalized growth,"S. cerevisiae deletion strains, locus YPL051W, strain arl3, stronger effect = lower value",0.956
same,normalized growth,"S. cerevisiae deletion strains, locus YPL055C, strain LGE1, stronger effect = lower value",1.05 and 0.967
same,normalized growth,"S. cerevisiae deletion strains, locus YPL078C, strain atp4, stronger effect = lower value",0.959
same,normalized growth,"S. cerevisiae deletion strains, locus YPL106C, strain sse1, stronger effect = lower value",0.983
same,normalized growth,"S. cerevisiae deletion strains, locus YPL240C, strain hsp82, stronger effect = lower value",1
same,normalized growth,"S. cerevisiae deletion strains, locus YPL241C, strain CIN2, stronger effect = lower value",1.01
same,normalized growth,"S. cerevisiae deletion strains, locus YPL256C, strain CLN2, stronger effect = lower value",0.962
same,normalized growth,"S. cerevisiae deletion strains, locus YPR119W, strain clb2, stronger effect = lower value",1.01
same,normalized growth,"S. cerevisiae deletion strains, locus YPR141C, strain kar3, stronger effect = lower value",1.01
same,normalized growth,"S. cerevisiae deletion strains, locus YPR163C, strain tif3, stronger effect = lower value",1.03
same,normalized growth,"S. cerevisiae deletion strains, locus YPR167C, strain met16, stronger effect = lower value",1.02
same,normalized growth,"S. cerevisiae deletion strains, strain wtn01, stronger effect = lower value",1.05
same,normalized growth,"S. cerevisiae strains, strain wild type, stronger effect = lower value",1.01

# — PubChem BioAssay AID1159580 (chemical genetic matrix, 2015)
